± gives the standard deviation of the averaged measurements. Over roughly 25,000 sequences, “ln(normalized median fluorescence intensity)” has its median near 8.9; the highest 2% begin near 10. The list comes from a sample in which the highest values are over-represented; it also holds similar and randomly drawn sequences.
tested on: PfAP2-LT AP2 domain (GST-tagged); assay: gcPBM binding intensity (ln(normalized median fluorescence intensity)); higher = stronger DNA binding
Method in brief: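 DNA-binding domains from P. falciparum, fused to GST and produced in E. coli, were put on an Agilent 4 × 180k double-stranded probe array for 1 h in 1× PBS holding 1% milk, 0.2 mg/ml BSA, 0.5% salmon testes DNA and 0.03% Triton X-100. Probes were primer-extended, 36 bp long and drawn from intergenic genomic regions, with negative controls included. After Alexa488 anti-GST antibody detection and a 488 nm scan, binding intensity was set as the highest Masliner-normalised natural-log median intensity across replicate spots of either probe orientation.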

| Sequence | gcPBM binding intensity (ln) |
| --- | --- |
| CATACACAGAAACACACACACATATATACATATATA [CACACA_site1094] | 9.98 ± 0.24 |
| CAAGGAACCAGACACACACACATAAATGTATATATA [CACACA_site752] | 9.62 ± 0.47 |
| ATATAAATAAATACAACACACATGTCATATCTAAAT [CACACA_site7533] | 9.12 ± 0.39 |
| AAAAAAATAAAAAATATATAAATAATTAATACATGT [GTGCAC_negctrl_site633] | 8.62 ± 0.59 |
| TGGTAATACCCATACACACACACATACCCATATATA [CACACA_site5509] | 9.76 ± 0.33 |
| TCTCCTTGTTCCTTTTTTTTAAAAAAAAACATTAAA [CACACA_negctrl_site679] | 8.47 ± 0.52 |
| TTTAAACAAGGATCCACACACCCCAAAAAAAAAAGA [CACACA_site680] | 9.26 ± 0.4 |
| GATATTATGTGTTTGGTATTTCGATCTTGTCAGGAC [CACACA_negctrl_site426] | 8.93 ± 0.41 |
| TAAATAAGGAAGGAAACACACATTAAAAAATAAATA [CACACA_site618] | 8.84 ± 0.59 |
| AAAAAAAAAAAAAAAAAAAAAAAAACAATGAATTTA [GTGCAC_negctrl_site698] | 8.82 ± 0.19 |
| ATAATATGAAAACACACACACACACTAGAAAAAAAA [CACACA_site5153] | 10.2 ± 0.27 |
| CATCACCTTTTTAAATGTACGCATAATACCAAAAAA [XGTACX_site1587] | 8.6 ± 0.48 |
| TAAAAATGTAAACACACACACATAAATATATTTTAT [CACACA_site5397] | 9.45 ± 0.26 |
| AAAAAAATAAAACACACACACAAAAAAATAAAAATA [CACACA_site465] | 9.56 ± 0.3 |
| AAAAAAAACAGACACACACACAAATATATAAAAATA [CACACA_site1172] | 9.94 ± 0.35 |
| AAAAAAAAAAAAAAAACACACAATTGAATTATTAAG [CACACA_site2864] | 8.7 ± 0.61 |
| AAACAAAAAAATTGAAATAAAATGAAGTAAATGAAC [TGCATGCA_negctrl_site129] | 8.9 ± 0.66 |
| CAAACAAATTGTGAAACACACATATATATATATATA [CACACA_site2001] | 9.81 ± 0.057 |
| AAATAAATGAAACACACACACACAAAAAAAAAAAAC [CACACA_site2625] | 10.2 ± 0.28 |

| Sequence | gcPBM binding intensity (ln) |
| --- | --- |
| TAAACAGACATACATACACACATACATACAGACATA [CACACA_site6997] | 9.61 ± 0.37 |
| TTTCTTTATTTATAATAATTTTTTATTAAAAATAGA [CACACA_negctrl_site1610] | 8 ± 0.49 |
| ATAAAACAAAGACACACACACATACACAAAAAAAAA [CACACA_site7752] | 9.99 ± 0.42 |
| TACACGCATAAACACACACACACACCCATATATATA [CACACA_site8114] | 10.24 ± 0.05 |
| CACACGCACGAACACACACACACACGCATATAAATA [CACACA_site6302] | 10.2 ± 0.3 |
| GGTAAGTACGACTTGACACACATACCCATATATATA [CACACA_site4837] | 9.2 ± 0.55 |
| GAGCCCAAAAAATTAGGTACGTATAAAGAGGTATTT [XGTACX_site5348] | 8.8 ± 0.54 |
| CATATATACTCATACACACACACACCGACACAGACA [CACACA_site5026] | 9.84 ± 0.17 |
| TACATTTTATGCATTTGTACACAAATAAATAAATAA [XGTACX_site2652] | 8.49 ± 0.42 |
| ATAAAATGAACAAACACACACACATATATTTATATA [CACACA_site7181] | 9.84 ± 0.16 |
| GAATACACCACGCACACACACTTGAGAAAAAATAAA [CACACA_site7747] | 9.66 ± 0.47 |
| CAAAACATTTTATCTACACACATATATAAATAAATA [CACACA_site3220] | 8.88 ± 0.38 |
| ATATATATATATATATGTACGTACTCAGTTATGCCT [XGTACX_site453] | 10.2 ± 0.29 |
| GGTAATTATTTTGGTTGTACTCAAATATATAATATT [XGTACX_site291] | 8.89 ± 0.23 |
| TTTATTTATTATTGTTGTACACTTTTTATAAAAAAA [XGTACX_site5114] | 8.57 ± 0.53 |
| TCAAAGCACACATACACACACATATAGATTTATATA [CACACA_site6272] | 9.73 ± 0.16 |
| AAATAATCATAAAATAAACACACATATATAAATATA [CACACA_site7981] | 8.89 ± 0.42 |
| AGATATAAGAAAAGCACACACACACCCAAAAAAAAA [CACACA_site2826] | 10.2 ± 0.18 |
| TACAGACATACATACACACATACATACAGACATACA [CACACA_site1941] | 9.43 ± 0.38 |

| Sequence | gcPBM binding intensity (ln) |
| --- | --- |
| ATATATATGAAACACACACACAAAAAAAAAAAAAAA [CACACA_site3647] | 9.45 ± 0.57 |
| AAAAAATGCGACATGTGTACACATATATATATATAT [XGTACX_site1679] | 9.81 ± 0.3 |
| AACAATATATTGATATTATTTTAAGTGATTATATAT [XGTACX_negctrl_site205] | 8.57 ± 0.33 |
| TACATACACAGACACACACACATATAAATATAAATA [CACACA_site7641] | 9.78 ± 0.28 |
| AGCAAATACAAACACACACACACATATACATATATA [CACACA_site3497] | 10.1 ± 0.26 |
| GAGAGAGAAATAAAAAGTACATACATATATATACAT [XGTACX_site2267] | 8.84 ± 0.58 |
| AATTAACAAAAACACACACACACACCGACAAAAAAA [CACACA_site4444] | 10.1 ± 0.23 |
| TTTTTTTTAGTATGAACACACATATAGATTATAAAA [CACACA_site7391] | 8.35 ± 0.41 |
| ATATTAAACAAACACACACACATATATATATATATA [CACACA_site3383] | 10.2 ± 0.35 |
| TAATGGAATAAAAATTGTACATATTTTTTTTTTTTT [XGTACX_site7669] | 8.45 ± 0.36 |
| TTAAAAAAAAAACACACACACATACCCATATATATA [CACACA_site5768] | 9.825 ± 0.021 |
| TATATATATATATATACACACACACCCACCAAAGCG [CACACA_site7904] | 10.02 ± 0.021 |
| TGGGAAGGGTGGGAAACTTTATCAAAAACTTATTAC [GTGCAC_negctrl_site16] | 8.98 ± 0.24 |
| TATAGATACAGATACACACACACACCGACATATATA [CACACA_site5832] | 10 ± 0.22 |
| AAAAAATCAAAACACACACACACACTAGAAAAAAAA [CACACA_site4909] | 10.1 ± 0.49 |
| ATAAATACTAGGCACACACACATATATATATATATA [CACACA_site2080] | 10.4 ± 0.014 |
| AATTTTTTTTTTTTTTTTTTTTATATATGTGTGTGT [XGTACX_negctrl_site129] | 9.32 ± 0.42 |
| ATATAAGAAAAGCACACACACACAAAAAAAAAAAAA [CACACA_site2827] | 10.1 ± 0.42 |
| ACCCTATATGTAACTACACACCGCATATTGTTTACT [CACACA_site3071] | 9.46 ± 0.42 |
